Consider 5 molecules from PubChem BioAssay (EPA / NIEHS).

The source made the active and inactive calls. Rule for the calls: active = hit-call score of the fitted dose curve at least 0.9, where 1 is the maximum; inactive = score below 0.9.

A short description of assay [1]: ATG_CRE_CIS: Attagene CIS-FACTORIAL HepG2 Assay for human cAMP Responsive Element (CRE) binding protein 3 (AID 2282926). The following applies: HepG2 CRE cis-reporter, Attagene multiplexed mRNA; actives raise or lower the signal. The gist of the method:
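HepG2 cells transiently transfected with cis-element-driven multiple reporter transcription units; CRE reporter mRNA measured 24 h after dosing by RT-PCR, 6-FAM labelling, HpaI digestion and capillary electrophoresis. Bidirectional fit versus DMSO baseline.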

Assay [2] has as its target CCAAT/enhancer-binding protein beta (Homo sapiens) (UniProt P17676). The experiment in a line: ATG_C_EBP_CIS: Attagene CIS-FACTORIAL HepG2 Assay for human CCAAT/Enhancer Binding Protein (C/EBP) beta (AID 2282927). Particulars: HepG2 Attagene cis-factorial transcription factor reporter; actives raise or lower the signal. The method, boiled down: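 HepG2 transiently transfected with multiplexed reporter units under cis-regulatory promoters reporting endogenous C/EBPb activity. After 24 h exposure, reporter mRNA assayed by RT-PCR, fluorescent labelling, HpaI digestion and capillary electrophoresis; bidirectional fitting versus DMSO.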

Assay [3] can be described thus: ATG_DR4_LXR_CIS: Attagene CIS-FACTORIAL HepG2 Assay for human Liver X Receptor (LXR), DR4 submotif (AID 2282929). The following applies: HepG2 Attagene DR4 cis-reporter, mRNA transcription; actives raise or lower the signal. The gist of the method:
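DR4 cis-reporter in HepG2, 24 h exposure. Detection: RT-PCR, 6-FAM labelling, CE fragment analysis. Endpoint fitted bidirectionally, DMSO = baseline.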

A short description of assay [4]: ATG_AP_2_CIS: Attagene CIS-FACTORIAL HepG2 Assay for human Activator Protein 2 (AP-2) (AID 2282932). Particulars: HepG2 AP-2 cis-reporter, Attagene transcription factor profiling; actives raise or lower the signal. The gist of the method: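 HepG2 cells transiently transfected with cis-element reporter units and exposed for 24 h. Reporter mRNA measured by RT-PCR, FAM labelling, HpaI digestion and capillary electrophoresis. Changes in either direction fitted relative to DMSO.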

Assay [5] is described as follows: ATG_BRE_CIS: Attagene CIS-FACTORIAL HepG2 Assay for human Bone Morphogenetic Protein (BMP) Response Element (BRE) (AID 2282933). The following applies: HepG2 BMP response element reporter, Attagene transcription factor profiling; actives raise or lower the signal. The gist of the method: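 HepG2 cells transiently transfected with CIS reporter units (endogenous TF activity, BMP response element), dosed 24 h. Reporter mRNA quantified by RT-PCR, fluorescent labelling and capillary electrophoresis; bidirectional fit vs DMSO baseline.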

For assay [6], the target named is Transcription factor E2F1 (Homo sapiens) (UniProt Q01094). The experiment in a line: ATG_E2F_CIS: Attagene CIS-FACTORIAL HepG2 Assay for human E2F Transcription Factor 1 (AID 2282935). Particulars: HepG2 Attagene cis-reporter, E2F reporter RNA transcripts; actives raise or lower the signal. The method, boiled down: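 Endogenous E2F1 activity read through cis-promoter reporter units transfected into HepG2. After 24 h compound treatment, reporter mRNA measured by RT-PCR, HpaI digestion and capillary electrophoresis. Bidirectional fit versus DMSO.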
Sequence of Transcription factor E2F1 (Homo sapiens) (Q01094 whole entry, looked up): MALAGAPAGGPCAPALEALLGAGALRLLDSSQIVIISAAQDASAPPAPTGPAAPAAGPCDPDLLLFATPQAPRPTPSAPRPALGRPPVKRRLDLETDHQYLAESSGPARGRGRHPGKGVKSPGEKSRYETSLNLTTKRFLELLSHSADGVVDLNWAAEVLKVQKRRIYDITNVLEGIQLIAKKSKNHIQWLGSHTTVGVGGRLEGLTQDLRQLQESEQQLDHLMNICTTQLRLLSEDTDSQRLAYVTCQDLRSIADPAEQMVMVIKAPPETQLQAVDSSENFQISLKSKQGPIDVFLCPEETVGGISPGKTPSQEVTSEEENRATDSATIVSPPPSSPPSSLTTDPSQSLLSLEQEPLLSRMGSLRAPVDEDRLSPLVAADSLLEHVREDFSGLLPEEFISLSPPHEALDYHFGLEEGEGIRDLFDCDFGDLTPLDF

Assay [7] in a line: ATG_EGR_CIS: Attagene CIS-FACTORIAL HepG2 Assay for human Early Growth Response 1 (EGR1) (AID 2282938). The following applies: HepG2 Attagene CIS-FACTORIAL EGR reporter mRNA; actives raise or lower the signal. The method, boiled down: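 Endpoint derived by bidirectional fitting versus DMSO vehicle. Method: cis-promoter reporter units transfected into HepG2, 24 h dosing, RNA isolation, RT-PCR with 6-FAM primer extension and HpaI digestion, then capillary electrophoresis fluorescence detection.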

Assay [8] in a line: ATG_M_19_CIS: Attagene CIS-FACTORIAL HepG2 Assay for M19 Transcription Factor (Internal Marker) (AID 2282939). The following applies: HepG2 Attagene CIS-FACTORIAL M19 internal marker reporter; actives raise or lower the signal. The gist of the method:
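HepG2 cells transiently transfected with cis-regulated multiplexed reporter units, dosed 24 h. Reporter mRNA quantified by RT-PCR and capillary electrophoresis; internal background marker fitted bidirectionally versus DMSO.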

A short description of assay [9]: ATG_Ets_CIS: Attagene CIS-FACTORIAL HepG2 Assay for human Erythroblast Transformation Specific (ETS) (AID 2282941). The following applies: HepG2 ETS cis-reporter transcription, actives raise or lower the signal. The method, boiled down:
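Steps: transfect HepG2 with multiple reporter units; treat compound 24 h; isolate RNA, DNase-treat, reverse-transcribe; PCR-amplify, label with 6-FAM, digest with HpaI; separate by capillary electrophoresis. Activity fitted both directions versus DMSO.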

The target of assay [10] is Hepatocyte nuclear factor 3-beta (Homo sapiens) (UniProt Q9Y261). The experiment in a line: ATG_FoxA2_CIS: Attagene CIS-FACTORIAL HepG2 Assay for human Forkhead box A2 (FOXA2) (AID 2282942). Particulars: HepG2 cis-reporter transcription factor activity, 24 h; actives raise or lower the signal. The gist of the method:
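Measured: reporter mRNA induction or loss in HepG2 transiently carrying multiple cis-regulated reporter units, 24 h after dosing. Quantified by RT-PCR plus capillary electrophoresis, normalised to DMSO.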

Assay [11] is described as follows: ATG_FoxO_CIS: Attagene CIS-FACTORIAL HepG2 Assay for human Forkhead box O (FoxO) (AID 2282943). The following applies: HepG2 Attagene cis-reporter, FoxO element, mRNA; actives raise or lower the signal. The gist of the method:
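HepG2 cells transiently transfected with cis-element-driven reporter units report endogenous FoxO activity. After 24 h chemical exposure, reporter mRNA quantified by RT-PCR, fluorescent labeling, HpaI digestion and capillary electrophoresis; bidirectional fit versus DMSO.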

Assay [12] can be described thus: ATG_GATA_CIS: Attagene CIS-FACTORIAL HepG2 Assay for human GATA Binding Protein (AID 2282944). Particulars: HepG2 GATA cis-element reporter, Attagene multiplex mRNA; actives raise or lower the signal. The method, boiled down:
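HepG2 cells transiently transfected with multiplexed cis-element reporter units measure endogenous GATA activity; after 24 h compound exposure, reporter mRNA quantified by RT-PCR and capillary electrophoresis. Changes fitted in both directions vs DMSO.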

Assay [13] can be described thus: ATG_GLI_CIS: Attagene CIS-FACTORIAL HepG2 Assay for human Zinc Finger Protein GLI1 (AID 2282945). The following applies: HepG2, Attagene cis-factorial reporter mRNA, GLI element; actives raise or lower the signal. The gist of the method:
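Transiently transfected HepG2 cells report endogenous transcription factor activity via cis-element-driven reporter units. After 24 h compound exposure, reporter mRNA was measured by RT-PCR with capillary electrophoresis; bidirectional fitting against DMSO baseline.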

Assay [14] in a line: ATG_M_06_CIS: Attagene CIS-FACTORIAL HepG2 Assay for M06 Transcription Factor (Internal Marker) (AID 2282950). Particulars: HepG2 Attagene CIS-FACTORIAL M06 internal marker reporter; actives raise or lower the signal. The method, boiled down:
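Internal background marker within multiplexed cis-reporter HepG2 system. Cells transiently transfected, dosed 24 h; reporter mRNA measured by RT-PCR, HpaI digestion and capillary electrophoresis. Bidirectional fit relative to DMSO.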

The target in assay [15] is Hepatocyte nuclear factor 6 (Homo sapiens) (UniProt Q9UBC0). The experiment in a line: ATG_HNF6_CIS: Attagene CIS-FACTORIAL HepG2 Assay for human Hepatocyte Nuclear Factor 6 (HNF6) (AID 2282952). The following applies: HepG2 Attagene cis-factorial HNF6 reporter transcription; actives raise or lower the signal. The gist of the method:
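HepG2 cells transiently transfected with cis-element-driven multiplexed reporter units measuring endogenous transcription factor activity. After 24 h exposure, reporter mRNA quantified by RT-PCR, FAM-labelled fragments and capillary electrophoresis; bidirectional fitting versus DMSO.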

The nature of assay [16]: ATG_MRE_CIS: Attagene CIS-FACTORIAL HepG2 Assay for human Metal Responsive Element (MRE) (AID 2282954). The following applies: HepG2 MRE cis-reporter transcription, Attagene multiplex; actives raise or lower the signal. The gist of the method: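 HepG2 cells transiently transfected with cis-element-driven reporter units; mRNA measured 24 h after dosing. Reporter transcripts quantified by RT-PCR, FAM labelling, HpaI digestion and capillary electrophoresis; bidirectional fit versus DMSO.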

Assay [17] has as its target Paired box protein Pax-6 (Homo sapiens) (UniProt P26367). The experiment in a line: ATG_Pax6_CIS: Attagene CIS-FACTORIAL HepG2 Assay for human Paired Box 6 (PAX6) (AID 2282956). Particulars: HepG2 CIS-FACTORIAL PAX6 reporter transcription, RNA readout; actives raise or lower the signal. The method, boiled down:
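Transient MRTU transfection of HepG2 → compound exposure 24 h → TriZol RNA, oligo(dT) RT → PCR, 6-FAM primer extension, HpaI cut → capillary electrophoresis; activity fitted both directions against DMSO.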

Assay [18] can be described thus: ATG_PXRE_CIS: Attagene CIS-FACTORIAL HepG2 Assay for human Pregnane X Receptor Element (PXRE) (AID 2282957). Particulars: HepG2 Attagene CIS-FACTORIAL PXRE reporter, mRNA; actives raise or lower the signal. The gist of the method: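 HepG2 cells transiently transfected with cis-element-driven multiplexed reporter units; after 24 h chemical exposure, reporter mRNA measured by RT-PCR, 6-FAM labelling, HpaI digestion and capillary electrophoresis. Bidirectional fitting relative to DMSO.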

Assay [19] is described as follows: ATG_Sox_CIS: Attagene CIS-FACTORIAL HepG2 Assay for human SRY-box transcription factor (SOX) (AID 2282960). The following applies: HepG2 Attagene cis-factorial SOX reporter, mRNA; actives raise or lower the signal. The gist of the method:
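Gain- or loss-of-signal endpoint, fitted bidirectionally with DMSO as negative control. Based on reporter mRNA from transfected HepG2 cells harvested 24 h post-treatment and quantified via RT-PCR and capillary electrophoresis.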

In general, AC50 refers to the concentration giving half of the maximal activity seen.

Sequence of CCAAT/enhancer-binding protein beta (Homo sapiens) (P17676 whole entry, looked up): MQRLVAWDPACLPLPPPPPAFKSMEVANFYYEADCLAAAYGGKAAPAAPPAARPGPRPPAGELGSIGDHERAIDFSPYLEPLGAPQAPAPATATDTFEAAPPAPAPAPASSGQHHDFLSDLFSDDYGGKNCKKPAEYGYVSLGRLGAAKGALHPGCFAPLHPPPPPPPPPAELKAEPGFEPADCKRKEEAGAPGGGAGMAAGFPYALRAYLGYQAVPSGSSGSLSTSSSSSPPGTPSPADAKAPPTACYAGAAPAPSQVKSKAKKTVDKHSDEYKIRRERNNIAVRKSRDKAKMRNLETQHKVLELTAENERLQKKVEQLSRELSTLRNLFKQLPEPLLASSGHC
Sequence of Hepatocyte nuclear factor 3-beta (Homo sapiens) (Q9Y261 whole entry, looked up): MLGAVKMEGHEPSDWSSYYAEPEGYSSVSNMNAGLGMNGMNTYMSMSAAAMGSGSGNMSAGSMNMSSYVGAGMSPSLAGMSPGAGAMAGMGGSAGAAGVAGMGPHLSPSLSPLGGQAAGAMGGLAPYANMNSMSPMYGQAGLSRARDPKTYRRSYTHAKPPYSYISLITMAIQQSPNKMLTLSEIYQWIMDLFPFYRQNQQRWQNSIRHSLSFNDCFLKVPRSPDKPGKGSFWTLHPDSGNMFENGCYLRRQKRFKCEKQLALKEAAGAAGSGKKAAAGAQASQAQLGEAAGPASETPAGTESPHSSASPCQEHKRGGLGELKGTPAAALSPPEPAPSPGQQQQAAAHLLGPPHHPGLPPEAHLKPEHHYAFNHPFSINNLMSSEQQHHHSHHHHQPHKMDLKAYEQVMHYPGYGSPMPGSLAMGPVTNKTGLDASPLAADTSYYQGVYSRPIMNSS
Sequence of Paired box protein Pax-6 (Homo sapiens) (P26367 whole entry, looked up): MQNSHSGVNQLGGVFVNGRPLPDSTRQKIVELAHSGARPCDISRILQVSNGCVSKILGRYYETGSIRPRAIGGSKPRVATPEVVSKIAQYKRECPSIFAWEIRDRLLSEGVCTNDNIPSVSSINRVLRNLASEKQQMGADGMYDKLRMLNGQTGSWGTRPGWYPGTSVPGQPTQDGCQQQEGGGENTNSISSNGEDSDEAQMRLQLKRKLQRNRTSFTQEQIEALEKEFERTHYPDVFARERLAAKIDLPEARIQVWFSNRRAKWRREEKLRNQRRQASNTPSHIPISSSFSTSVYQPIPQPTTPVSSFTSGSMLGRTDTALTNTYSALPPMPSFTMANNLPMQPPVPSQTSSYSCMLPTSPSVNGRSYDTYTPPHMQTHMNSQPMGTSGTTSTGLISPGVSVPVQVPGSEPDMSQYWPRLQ
Sequence of Hepatocyte nuclear factor 6 (Homo sapiens) (Q9UBC0 whole entry, looked up, the tested form may be a part): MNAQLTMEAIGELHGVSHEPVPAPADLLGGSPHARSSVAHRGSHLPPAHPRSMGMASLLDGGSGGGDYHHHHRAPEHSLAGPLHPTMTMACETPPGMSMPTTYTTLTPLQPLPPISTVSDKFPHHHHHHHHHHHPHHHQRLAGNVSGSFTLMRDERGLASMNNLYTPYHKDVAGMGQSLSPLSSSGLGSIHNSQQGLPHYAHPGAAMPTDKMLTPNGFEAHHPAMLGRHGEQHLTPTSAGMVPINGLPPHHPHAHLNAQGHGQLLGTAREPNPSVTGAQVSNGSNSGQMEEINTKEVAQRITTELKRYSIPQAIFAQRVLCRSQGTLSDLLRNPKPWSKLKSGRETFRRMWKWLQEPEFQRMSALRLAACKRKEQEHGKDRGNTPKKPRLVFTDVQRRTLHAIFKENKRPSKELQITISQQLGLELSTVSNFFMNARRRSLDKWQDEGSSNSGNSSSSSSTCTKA

As to `O=[N+]([O-])c1cc([N+](=O)[O-])c2ccccc2c1`, the molecule was classed as inactive in assay [1], in [2], in assay [3], in assay [4], in assay [5] and in [6]. The molecule was classed as inactive in assay [7], in assay [8], in assay [9], in assay [10], in assay [11] and in [12]. The molecule was called inactive in [13], in [14], in [15], in [16], in [17] and in assay [19]. Further, the AC50 in assay [18] is 8.8 µM (active).

For `CCN(CC)C(=S)S`, the molecule was called inactive in assay [1], in assay [2], in [3], in [4], in assay [5] and in assay [6]. In addition, the result in assay [7], in assay [8], in [9], in assay [10], in assay [11] and in assay [12] was inactive. For the same molecule, the result in assay [13], in assay [14], in [15], in assay [17] and in [19] was inactive. The AC50 in assay [16] is 71.9 µM (active); in [18], 22.7 µM (active).

On to `CC(C)COP(=O)(OCC(C)C)OCC(C)C`, for which the result in [1], in assay [2], in assay [4], in [5], in [6] and in assay [7] was inactive. Besides, the molecule was classed as inactive in assay [8], in assay [9], in assay [10], in [11], in [12] and in [13]. The outcome in assay [14], in assay [15], in assay [16], in [17] and in [19] was inactive. The AC50 is 57.9 µM (active) in assay [3] and 2.21 µM (active) in [18].

`CC1OC(C)OC(C)O1` (stereo not given): the molecule was called inactive in [1], in [2], in assay [3], in [4], in assay [5] and in assay [6]. Moreover, the result in assay [7], in assay [8], in assay [9], in assay [10], in assay [11] and in assay [12] was inactive. The molecule was classed as inactive in [13], in assay [14], in assay [15], in assay [16], in assay [17] and in [18]. Besides, in assay [19], the call was inactive.

As for `O=C(O)CCl`, the molecule was called inactive in assay [1], in [2], in [3], in assay [4], in assay [5] and in assay [6]. Further, the molecule was called inactive in [7], in [8], in assay [9], in assay [10], in assay [11] and in [12]. In addition, the molecule was called inactive in assay [13], in assay [14], in assay [15], in assay [16], in assay [17] and in assay [18]. The call in assay [19] was inactive.
